Hits are enriched below; roughly 28% of the tested compounds scored in any of these assays.
CYP2C19 inh: inhibitors of human CYP2C19; CYP2C19 Supersomes, luciferin-H EGE luminescence, 30 min; hit rate 21% among 96,000; inhibition, % at 5 µM; P33261;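 active = CYP2C19 inhibition above a set limit at 5 µM in the primary screen, cut at about 50% in these data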
CYP2C9 act: activators of human CYP2C9. P11712. activation factor at 5 µM. recombinant CYP2C9, luciferin-H conversion, luminescence; stronger effect = higher value; factor 1 = untreated enzyme, 0 = blocked. hit rate 1.4% among 96,000;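 active = activation factor of 2 or more for CYP2C9 at a 5 µM dose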
Target sequence (P11712 whole entry, looked up): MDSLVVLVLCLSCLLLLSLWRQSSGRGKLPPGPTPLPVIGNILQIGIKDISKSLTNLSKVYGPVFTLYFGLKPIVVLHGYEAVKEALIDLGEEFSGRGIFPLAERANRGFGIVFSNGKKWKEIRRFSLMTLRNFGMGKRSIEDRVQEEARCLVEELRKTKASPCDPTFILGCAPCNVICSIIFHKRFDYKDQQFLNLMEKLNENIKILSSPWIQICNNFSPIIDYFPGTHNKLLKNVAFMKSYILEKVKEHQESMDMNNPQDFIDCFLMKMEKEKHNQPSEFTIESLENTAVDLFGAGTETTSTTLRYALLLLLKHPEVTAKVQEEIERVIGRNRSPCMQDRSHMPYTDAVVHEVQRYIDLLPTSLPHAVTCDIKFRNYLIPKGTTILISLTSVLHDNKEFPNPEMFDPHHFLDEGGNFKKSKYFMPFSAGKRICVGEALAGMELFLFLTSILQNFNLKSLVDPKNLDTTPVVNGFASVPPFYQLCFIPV
CYP2C19 activ: cytochrome P450 2C19 (human) activation. P33261. recombinant CYP2C19, luciferin-H EGE luminescence; stronger effect = higher value; 0 = fully inhibited enzyme, 1 = untreated enzyme. activation factor at 5 µM. 96,000 tested, under 10 active. AID 1025;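 active = activation factor of at least 2 at 5 µM in the primary screen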
PLK1 kinase inh: PLK1 (human) kinase inhibition | inhibition, % at 10 µM | hit rate 0.53% among 97,000 | AID 619 | P53350 | recombinant PLK1 kinase, TR-FRET peptide phosphorylation;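 active = inhibition of 50% or more in the single-concentration screen; inactive = inhibition below 50%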
CYP2C9 inhib: inhibitors of human CYP2C9; inhibition, % at 5 µM; P11712; AID 777; hit rate 20% among 96,000; CYP2C9 Supersomes, luciferin-H conversion, luminescence;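 active = blocking of liver enzyme CYP2C9 beyond about 50% at 5 µM, limit read from the data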
Plk1 PBD FP: blocks phosphopeptide binding to human Plk1 polo box domain. P53350. Plk1 PBD phosphopeptide binding, fluorescence polarization. inhibition, %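 (tested at about 20 µM)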. hit rate 0.13% among 97,000. AID 693; in the data active = inhibition above about 34%, passing the limit was not always enough
Of the large screens only hits and unclear results are named; the others gave an inactive call.

COc1cccc(OC)c1OCCOc1ccccc1OC(C)C	CYP2C19 inh 81.5
Cc1cccc(NC(=O)CSc2nnc(CCC(=O)Nc3ccc(C)c(Cl)c3)n2C)c1	none
Cc1n[nH]c(C)c1Sc1ccccc1N=Cc1cc([N+](=O)[O-])ccc1O	CYP2C9 inhib 74.0
O=S(=O)(N1CCOCC1)n1cnc2ccccc21	none
Cc1ccc(S(=O)(=O)NC2=NCN(CCOC(=O)c3ccc([N+](=O)[O-])cc3)CN2)cc1	none
CCCc1cc(C(=O)Nc2cccc(Cl)c2)no1	CYP2C19 inh 66.1 (no result: PLK1 kinase inh, Plk1 PBD FP)
O=C(Nc1ccc(Cc2ccncc2)cc1)c1ccc(Br)o1	CYP2C19 inh 87, CYP2C9 inhib 97
CC(C)Cc1nc2n[nH]c(N)c2c2c1CCCC2	PLK1 kinase inh 69
Cc1ccc(S(=O)(=O)CCC(=O)OCC(=O)Nc2ncc(Cl)cc2Cl)cc1	none
CCCCNc1ncnc2c1cnn2-c1ccccc1	CYP2C19 inh 88.8, CYP2C9 inhib 99.1
Cc1nc2ccccn2c1/C(O)=C1\C(=O)C(=O)N(CCCn2ccnc2)C1c1ccncc1 (stereo not given)	none
O=C(N/N=C/C=C/c1ccccc1)c1ccccc1Br	none
O=Cc1cn(-c2ccccc2)nc1-c1cc2cc(O)ccc2oc1=O	CYP2C9 inhib 81
COC(=O)CNC(=O)CNC(=O)Nc1ccccc1	none
Cc1occc1-c1nnc(SCC(=O)Nc2ccc3c(c2)OCO3)n1CC1CCCO1 (stereo not given)	CYP2C9 inhib 60
CC(C)Nc1nc(NC(C)C)nc(Oc2ccc(OCc3ccccc3)nn2)n1	none
COC(=O)c1ccc(Cl)c(NC(=O)CSc2ncn[nH]2)c1	CYP2C19 inh 74
Clc1ccc(CSc2nnc(-c3ccncc3)o2)cc1	CYP2C19 inh 92, CYP2C9 inhib 82
CCOc1ccccc1C(=O)NC(CO)C(=O)O (stereo not given)	none
COc1ccc(-c2cc(N)n(S(=O)(=O)c3c(F)c(F)c(F)c(F)c3F)n2)cc1OC	CYP2C19 inh 59, CYP2C9 inhib 83
CN(C)S(=O)(=O)c1ccc(C(=O)Nc2ccc(OCC(=O)N3CCOCC3)cc2)cc1	none
Cc1cc(C)n(C(=O)CCC(=O)NCc2ccccc2)n1	none
C/C(CC(=O)Nc1ccccn1)=N\NC(=O)C(=O)Nc1cccc(Cl)c1C	none
O=C(CN1C(=O)c2cccc3cccc1c23)N1CCN(Cc2ccc3c(c2)OCO3)CC1	none (no result: CYP2C19 inh, CYP2C9 act, CYP2C19 activ, CYP2C9 inhib)
COc1ccc(Nc2oc(COc3ccccc3F)nc2C#N)cc1	CYP2C19 inh 54, CYP2C9 inhib 60
CCCOc1ccc(C2C(C(=O)c3ccco3)=C(O)C(=O)N2CCCn2ccnc2)cc1 (stereo not given)	CYP2C9 inhib 60.6
CCc1nnc(NC(=O)CCN2C(=O)c3ccccc3C2=O)s1	none
CC(C)(C)c1csc(NC(=O)c2ccc3nccnc3c2)n1	none
N#CC1=C(N)OC2=C(C(=O)CCC2)C1c1ccsc1 (stereo not given)	CYP2C19 inh 57.0
CSc1nc(SCC(=O)NCc2ccco2)c2c3c(sc2n1)COC(C)(C)C3	none (no result: PLK1 kinase inh, Plk1 PBD FP)
Cc1cccn2c(=O)c(/C=C(\C#N)S(=O)(=O)c3ccccc3)c(N3CCC(C(N)=O)CC3)nc12	CYP2C9 inhib 81.7
CC1=C(C(=O)N2CCCCC2)C2(CCC(C)CC2)OC1=O (stereo not given)	CYP2C19 inh 50.7
CCC(c1nnnn1CCOC)N1CCN(Cc2ccccc2OC)CC1 (stereo not given)	none
Cc1nc(Cl)c(C#N)cc1-c1ccccc1	CYP2C19 inh 86
O=C(NCCc1nc2ccccc2[nH]1)c1ccco1	CYP2C19 inh 55
CCOc1ccccc1C(=O)NC1CC2CCCC(C1)N2C1CC1 (stereo not given)	CYP2C9 inhib 69
CC1/C(=N/O)CC(c2ccccc2)N(C)C1c1ccccc1 (stereo not given)	none (no result: CYP2C19 inh, CYP2C9 act, CYP2C19 activ, CYP2C9 inhib)
COc1ccc(NC(=O)C2CCCN2S(=O)(=O)c2cccc3cccnc23)c(OC)c1 (stereo not given)	CYP2C9 inhib 91.8
COc1cc(NC(=O)Cc2cccs2)cc(OC)c1	CYP2C19 inh 80.7
Cc1nnc(SCC(=O)Nc2ccc3c(c2)OCCO3)n1N	none
CCCCN(Cc1cc2cc(OC)ccc2[nH]c1=O)C(=O)c1ccco1	CYP2C19 inh 74, CYP2C9 inhib 70
COc1ccc(C(=O)Nc2cccc(C)c2)cc1	CYP2C19 inh 71.2

High-throughput results: PubChem, several laboratories
